High-throughput results: PubChem BioAssay, National Center for Advancing Translational Sciences (NCATS)
Most compounds without a hit are left out; they make up all but 12% or so of the library.
SARS PLP yeast: qHTS of Yeast-based Assay for SARS-CoV PLP; Potency, µM (highest dose often 32.9 µM), inactives show top-dose activity, positive = growth rescue, most hits filed as activators; 0.19% of 330,000 active; S. cerevisiae expressing SARS-CoV PLpro, growth rescue; calls by dose curve; also: 0% is about no effect; nearly all actives have a fitted effect of over 55% in size
NS1 function inh: qHTS Assay for Inhibitors of Influenza NS1 Protein Function. 0.4% of 270,000 active. Potency, µM (series often up to 46.1 µM), for the others: top-dose activity, positive = more growth; calls by dose curve; also: actives are rising curves; nearly all actives have a fitted effect of over 50% in size
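Recovery from NS1-induced slow growth read by OD600 in budding yeast switched to galactose assay medium (pH 6.0, -URA) at 1:100 dilution. Compound 23 nl per well; the matching strain lacking NS1 serves as control.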
AMA1 RON2 block: qHTS for Inhibitors of AMA1-RON; Towards Development of Antimalarial Drug Lead: Primary Screen. AID 720542, 2013. 0.2% of 360,000 active. Plasmodium falciparum AMA1 (3D7) - RON2 peptide interaction. AlphaScreen AMA1-biotinylated RON2 peptide binding. Potency, µM (titrated, usually from 58.2 µM), for inactives: at the top dose activity change, negative = inhibition, most hits filed as inhibitors;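 also: 0% = vehicle wells and -100% = peptide control; nearly all actives have a fitted effect of over 45% in size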
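AMA1 (3D7) with his tag at 25 nM final met compounds first, then biotinylated RON2 peptide at 25 nM; detection used donor plus acceptor beads, 10 µg/mL apiece, read by AlphaScreen after 30 min at room temperature.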
Pf growth 96h: Primary qHTS for delayed death inhibitors of the malarial parasite plastid, 96 hour incubation | Potency, µM (series often up to 28.7 µM), without a hit: at the top dose activity change, negative = inhibition, hits mostly inhibitors | 6.9% of 320,000 active | AID 504834, 2011 | P. falciparum luciferase reporter growth, 96 h; also: % is scaled to controls: 0 for no effect and ±100 for the full control effect
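Two parasite generations (96 h, 37 C, 5% CO2) of compound exposure in infected erythrocytes (0.05% parasitemia, 2% hematocrit). Luciferase-reporter P. falciparum; decreased luminescence indicates inhibited growth, aimed at apicoplast-acting delayed death.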
Pf growth 48h: Primary qHTS for delayed death inhibitors of the malarial parasite plastid, 48 hour incubation; 5.9% of 310,000 active; Potency, µM (series often up to 28.7 µM), inactives show at the highest dose activity change, negative = inhibition, most hits filed as inhibitors; P. falciparum luciferase growth in erythrocytes, 48 h; also: % is scaled to controls: 0 for no effect and ±100 for the full control effect
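Cell-based growth assay: transgenic P. falciparum expressing firefly luciferase, cultured in red cells within RPMI 1640 containing 0.5% w/v Albumax, 24 mM bicarbonate and gentamycin. A drop in luciferase activity indicates inhibition.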
HCV inhibitor: qHTS Assay for Inhibitors of Hepatitis C Virus (HCV) | 3.4% of 340,000 active | Potency, µM (highest dose often 41.8 µM), for inactives: top-dose activity change, negative = inhibition, usual class: inhibitors | AID 651820, 2012 | Huh7.5.1 HCVcc-Cre infection, luciferase reporter, 44 h; also: % is scaled to controls: 0 for no effect and ±100 for the full control effect
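A cell-based infection assay in which seeded cells (1,000 per well) receive test compound after 4 h, are inoculated with HCVcc-Cre at approximately 0.5 moi, and are incubated 44 h before luminescence detection.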
An asterisk follows results filed as active; ? = inconclusive; nt = no result shown; ! = repeats disagree; [ ] = another dose, or the depositor's remark. Unless noted, calls follow the shape of the dose curve; as a rule, active = well fitted curve in the direction sought with a large enough effect; inconclusive = small, poorly fitted or top-dose-only effect, or another doubt; inactive = no such curve, though single readings can be large; an effect the other way counts as inactive or inconclusive. Potency is read from the fitted curve at half-maximal effect.

SMILES	SARS PLP yeast	NS1 function inh	AMA1 RON2 block	Pf growth 96h	Pf growth 48h	HCV inhibitor
Cc1cc(C(=O)CN2C(=O)NC3(CCCc4ccccc43)C2=O)c(C)n1C (stereo unspecified)	-2.2%	5.0%	-2.2%	nt	?	-0.4%
Cc1nn(CCCC(=O)NCCc2ccccc2)c(=O)c2nccn12	0.4%	-4.2%	-0.4%	11.6%	13.8%	18.6%
CCOC(=O)NN1C(=O)c2ccccc2NC1c1ccccn1 (stereo unspecified)	0.9%	nt	66.5%	10.4µM*	8.1%	8.5%
CN1c2ccc([N+](=O)[O-])cc2CC2(C(=O)NC(=O)N(c3ccc(Br)cc3)C2=O)C1c1ccccc1 (stereo unspecified)	0.3%	?	-25.3%	?	1.65µM*	?
CCN(Cc1cccc(OC)c1)CC1CCCN(CCc2cccc(OC)c2)C1 (stereo unspecified)	-4.5%	-3.0%	-11.7%	?	?	?
O=C(COC(=O)CN1C(=O)c2ccccc2C1=O)Nc1cccc(F)c1	3.5%	nt	-5.5%	3.7%	-1.9%	7.5%
O=C(Nc1ccc(Cl)c(C(F)(F)F)c1)NC1CC2CCCC(C1)N2Cc1ccccc1 (stereo unspecified)	-0.8%	nt	-0.6%	?	?	25.1µM*
CCc1ccc([C@@H]2C[C@H]3[C@@H](CN2S(=O)(=O)c2ccc(C)cc2)C(=O)C[C@@H](c2ccc(C)cc2)N3S(=O)(=O)c2ccc(C)cc2)cc1	nt	nt	-4.5%	nt	nt	nt
Cc1ccc(-n2c3c(c(=O)[nH]c2=O)C(NS(=O)(=O)c2ccc(Cl)cc2)(C(F)(F)F)C(=O)N3)cc1 (stereo unspecified)	3.2%	6.4%	-4.8%	13.1µM*	?	6.6%
Cc1ccc(N)c(C(=O)c2ccc(Br)cc2)c1	-1.4%	nt	15.8µM*	-7.2%	28.5%	9.0%
NC(=O)c1cc[n+](CC(=O)NC(=O)Nc2ccccc2)cc1	-1.5%	nt	-6.8%	15.4%	25.8%	11.0%
NS(=O)(=O)c1cccc(NC(=O)Nc2ccc(Cl)cc2)c1	-1.9%	-31.7%	8.6%	15.6%	-13.2%	-2.8%
CCOc1ccc(NC(=O)CN(C)S(=O)(=O)c2ccc(-c3ccc(=O)[nH]n3)s2)cc1	-2.3%	7.8%	-4.7%	-14.7%	?	-15.7%
COc1ccccc1N(CC(O)COc1c(C)cc(C)cc1C)S(=O)(=O)c1ccccc1 (stereo unspecified)	-11.0%	16.3%	0.6%	13.1µM*	11.7µM*	?
COc1cccc(/C=N/NC(=O)Cn2cnc3c2c(=O)n(C)c(=O)n3C)c1OC	0.4%	-6.6%	-1.8%	6.0%	15.9%	2.7%
CC(C)OCCCNC(=O)c1c(N)n(Cc2cccs2)c2nc3ccccc3nc12	-2.0%	-75.7%	36.0%	11.7µM*	9.28µM*	10µM*
CCc1cc(C(=O)OC)c(NC(=O)CCCC(=O)O)s1	13.4%	-32.2%	-4.8%	47.8%	22.7%	26.9%
Cc1cc(=O)oc(C)c1C(=O)N1CCc2c([nH]c3ccccc23)C1C(C)C (stereo unspecified)	-4.2%	-22.8%	-1.9%	11.7µM*	nt	8.7%
CN(NC(=O)c1ccccc1F)c1ncccc1[N+](=O)[O-]	-0.4%	-2.0%	21.8%	2.6%	18.4%	14.5%
CCCc1cc(NCCCn2ccnc2)n2nc(C)c(-c3ccccc3)c2n1	0.0%	1.3%	-10.6%	0.415µM*	?	-35.9%
N#C/C=C(/N)c1ccc(Br)cc1	-26.0%	20.4%	-7.9%	10.4µM*	13.1µM*	18.6%
CCOC(=O)c1c(C)oc2c(F)c(F)c(F)c(F)c2c1=O	-18.0%	-106.2%	1.1%	14.3%	-12.6%	10µM*
Cc1cccc(-n2nc([N+](=O)[O-])c(=NC3CCN(Cc4ccccc4)CC3)n2O)c1	2.2%	-1.9%	-10.2%	?	?	8.91µM*
c1cnn(-c2cncc(-n3cccn3)n2)c1	-0.3%	8.2%	10.3%	-20.0%	58.3%	3.4%
CC(C)CCNC(=O)c1ccccc1NC(=O)C1=CSCCO1	-2.5%	-22.8%	6.7%	0.6%	3.4%	-2.1%
SMILES	SARS PLP yeast	NS1 function inh	AMA1 RON2 block	Pf growth 96h	Pf growth 48h	HCV inhibitor
COc1cc(C2c3c(-c4ccccc4O)n[nH]c3C(=O)N2Cc2ccco2)cc(OC)c1OC (stereo unspecified)	-1.5%	-2.2%	47.8%	7.38µM*	11.7µM*	-7.6%
O=S(=O)(Nc1ncccn1)c1ccc(NC(=S)NCc2cccnc2)cc1	-0.5%	6.7%	0.2%	-10.2%	32.4%	8.7%
COc1ccc(CC(=O)NNC(=O)Cc2ccc(OC)cc2)cc1	0.3%	10.1%	nt	-4.8%	10.3%	nt
N#Cc1ccccc1S(=O)(=O)N1CCN(C(=O)CN2C(=O)NC3(CCCC3)C2=O)CC1	-2.1%	nt	-9.2%	2.0%	-11.7%	2.6%
CC(C)(C)C(=O)NC1CCN(S(C)(=O)=O)CC1	-1.0%	1.8%	-4.0%	11.7µM*	-16.8%	1.5%
CC1=CC(C)(C)Nc2ccc(OC(=O)CN3C(=O)c4ccccc4C3=O)cc21	0.0%	-25.3%	?	30.9%	14.7µM*	25.1µM*
Cc1ccc(NC(=O)CC2(CC(=O)O)CCCC2)c(C)c1	-0.6%	1.2%	7.8%	4.15µM*	2.6%[0.00184 µM]	11.7%
COC(=O)CN(c1cc([N+](=O)[O-])ccc1OC)S(C)(=O)=O	-1.6%	12.5%	-7.3%	14.7µM*	-7.6%	17.0%
CCOC(=O)C1=CCN(S(=O)(=O)c2ccccc2F)C1c1cccc(Cl)c1 (stereo unspecified)	nt	nt	5.0%	nt	nt	nt
CCCCCCCNC(=O)C1(CC2CC(c3cccc(Br)c3)=NO2)CCN(C(=O)C2CCCC2)CC1 (stereo unspecified)	2.2%	nt	-20.7%	9.28µM*	5.22µM*	4.7%
CC(C)(C)C(=O)OCOP(=O)(COCCn1cnc2c(N)ncnc21)OCOC(=O)C(C)(C)C	nt	nt	nt	6.75µM*	15.1µM*	nt
Cc1nn2c(NCCN3CCOCC3)c3c(nc2c1-c1ccccc1)CCCC3	0.2%	-4.0%	51.5%	13.1µM*	?	?
Cc1ccc(C2C=C(c3ccc4c(c3)OCO4)Nc3ncnn32)cc1 (stereo unspecified)	13.5%	-48.6%	74.1%	11.7µM*	?	-18.7%
COCCN(CCOC)S(=O)(=O)c1ccc(C(=O)Nc2c(C)n(C)n(-c3ccccc3)c2=O)cc1	0.1%	4.8%	-7.5%	2.5%	1.0%	7.1%
NC(=O)C1CCN(C(=O)c2ccccc2SCC(=O)NCC2CCCCC2)CC1	nt	12.0%	52.9%	23.1%	?	nt
